Test results as given in PubChem BioAssay (NCI).
Where “and” joins values, the source holds several entries; their conditions need not be identical. Identical values can stand only once. About 83,000 compounds went through this panel and 20% of them were active in at least one assay; those are over-represented in the sample as a whole.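 In brief: 96-well plates, 48 h treatment, single concentration, percent growth endpoint.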

What was measured:
Experiment in all cases: NCI-60 one-dose screen, 48 h (100 = growth as untreated, 0 = no growth, -100 = all killed)
Details in all cases: 10 µM unless noted; active = growth percent below 10; inactive = the rest
[1] = tested on: NCI-H23 lung
[2] = tested on: NCI-H226 lung
[3] = tested on: NCI-H322M lung
[4] = tested on: HOP-62 NSCLC
[5] = tested on: NCI-H460 lung
[6] = tested on: HOP-92 NSCLC
[7] = tested on: A549/ATCC NSCLC
[8] = tested on: 786-0 renal
[9] = tested on: COLO 205 colon
[10] = tested on: DU-145 prostate
[11] = tested on: K-562 leukemia
[12] = tested on: MALME-3M melanoma
[13] = tested on: MDA-MB-231 breast
[14] = tested on: RXF 393 renal
[15] = tested on: SF-268 CNS
[16] = tested on: SF-295 CNS
[17] = tested on: SF-539 CNS
[18] = tested on: UACC-257 melanoma
[19] = tested on: M14 melanoma
[20] = tested on: NCI-H522 lung

Measured: growth

CC(O)CCNC(c1ccccc1)C(O)c1ccccc1 (stereo not given)
inactive: [1] 105% | [2] 111% | [3] 112% | [4] 104% | [5] 106% | [6] 86% | [7] 117% | [8] 97.9% | [9] 117% | [10] 131% | [11] 101% | [12] 123% | [13] 104% | [14] 115% | [15] 111% | [16] 102% | [17] 115% | [18] 108% | [19] 104%

Cc1ccc(C(=O)c2ccc(C)cc2)cc1
inactive: [1] 95.9% and 98.3% | [2] 92.4% and 94.6% | [3] 97.2% and 94.3% | [4] 92.5% and 98.4% | [5] 101% and 105% | [6] 59.2% and 73.7% | [7] 87.9% and 101% | [8] 90.7% and 99.6% | [9] 99.7% | [10] 102% and 103% | [11] 103% and 110% | [12] 108% and 93.2% | [13] 103% and 106% | [14] 88% and 95.8% | [15] 94.8% and 98% | [16] 94.4% and 103% | [17] 85.3% and 97.6% | [18] 92.6% and 114% | [19] 101%

CC(=O)C[n+]1ccccc1Sc1ccc(Cl)cc1
inactive: [1] 100% | [2] 91.1% | [3] 99.6% | [4] 107% | [5] 77% | [6] 98.8% | [20] 108% | [7] 84.6% | [8] 82.6% | [9] 109% | [10] 95% | [11] 90.9% | [12] 97.1% | [13] 52.3% | [14] 109% | [15] 74.9% | [16] 82.9% | [17] 68.8% | [18] 99% | [19] 99.3%

O=S(=O)(O)c1ccc2cc(O)ccc2c1
inactive: [1] 98.3% | [2] 98% | [3] 99.2% | [4] 99.7% | [5] 102% | [6] 88.8% | [20] 90% | [8] 104% | [9] 103% | [10] 112% | [11] 103% | [12] 101% | [13] 108% | [14] 109% | [15] 106% | [16] 110% | [17] 102% | [18] 105%

CCCCCCCCCCCCCCCCC(=O)O
inactive: [1] 97.6% | [2] 101% | [3] 98% | [4] 104% | [5] 108% | [6] 110% | [20] 102% | [8] 97.7% | [9] 114% | [10] 107% | [11] 89.5% | [12] 98.3% | [13] 105% | [14] 99.5% | [15] 102% | [16] 104% | [17] 106% | [18] 101%

CCOC(=O)NC(N)=O
inactive: [1] 103% and 99% | [2] 99.8% and 96.5% | [3] 93% and 105% | [4] 88.5% and 111% | [5] 105% and 104% | [6] 102% | [7] 104% and 107% | [8] 97.3% and 101% | [9] 110% and 118% | [10] 111% and 119% | [11] 90.7% and 110% | [12] 93.3% | [13] 118% and 102% | [14] 114% | [15] 106% and 119% | [16] 99.9% and 93.2% | [17] 95.6% and 99.2% | [18] 94% and 97.1% | [19] 101%

Nc1ccc(Cl)c(S(=O)(=O)O)c1
inactive: [1] 97% | [2] 97.1% | [3] 89.2% | [4] 100% | [5] 105% | [6] 106% | [8] 104% | [9] 111% | [10] 105% | [11] 104% | [12] 112% | [13] 111% | [14] 95.1% | [15] 102% | [16] 112% | [17] 94.3% | [18] 98.8% | [19] 98.9%

O=[N+]([O-])c1ccc(N/N=C/C2CCCCCC2)c([N+](=O)[O-])c1
inactive: [1] 99.9% | [2] 101% | [3] 78.8% | [4] 97% | [5] 94.6% | [6] 82.6% | [7] 79.9% | [8] 96.7% | [9] 94.6% | [10] 92% | [11] 83.4% | [12] 98% | [13] 81.8% | [14] 98% | [15] 87.4% | [16] 98.1% | [17] 99.8% | [18] 96.5% | [19] 85.1%

CC(C)(C(=O)c1cccnc1)c1cccnc1
inactive: [1] 107% and 133% | [2] 96.6% and 89.7% | [3] 92% and 103% | [4] 109% and 103% | [5] 103% and 101% | [6] 89.3% | [20] 93.5% and 100% | [8] 103% and 99.5% | [9] 113% and 117% | [10] 112% and 114% | [11] 104% and 115% | [12] 96.3% and 125% | [13] 96.4% and 119% | [14] 105% and 119% | [15] 107% and 106% | [16] 95.7% and 124% | [17] 99.5% and 95.9% | [18] 97.3% and 115% | [19] 101% and 92.2%

O=c1[nH]c(=O)c2[nH]c(=O)[nH]c2[nH]1
inactive: [1] 92.8% | [2] 93.2% | [3] 101% | [4] 105% | [5] 104% | [6] 89.9% | [7] 104% | [8] 94.2% | [9] 105% | [10] 107% | [11] 135% | [12] 93.2% | [13] 101% | [14] 84.6% | [15] 103% | [16] 98.3% | [17] 97.7% | [18] 107% | [19] 91.5%

NC(=O)Cc1nc(O)cc(=O)[nH]1
inactive: [1] 107% | [2] 99.1% | [3] 103% | [4] 81.6% | [5] 105% | [6] 91.7% | [7] 89.8% | [8] 98.4% | [9] 108% | [10] 115% | [11] 102% | [12] 103% | [13] 96.5% | [14] 107% | [15] 102% | [16] 96.5% | [17] 101% | [18] 86.4% | [19] 101%

Clc1ccc2sc(-c3ccccc3)nc2c1
inactive: [1] 101% | [2] 82.2% | [3] 102% | [4] 74.5% | [5] 80% | [6] 105% | [20] 82.5% | [8] 108% | [9] 115% | [10] 113% | [11] 92.9% | [12] 104% | [13] 80.3% | [14] 103% | [15] 96% | [16] 100% | [17] 95.5% | [18] 65.6% | [19] 102%

COc1ccc(CCN=Cc2ccc(Cl)cc2)cc1OC
inactive: [1] 100% | [2] 112% | [3] 106% | [4] 107% | [5] 113% | [6] 89.6% | [7] 108% | [8] 108% | [9] 108% | [10] 106% | [11] 122% | [12] 135% | [13] 109% | [14] 177% | [15] 99.5% | [16] 121% | [17] 111% | [18] 109% | [19] 111%
